PubChem BioAssay (NCI)
Compounds without any hit were thinned out: in the full panel of roughly 83,000, 20% have a hit.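 Plates (96-well) were seeded with cells, treated with compound at one concentration, and incubated for 48 hours before percent growth was determined.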 Active and inactive are the calls of the source. Rule for the calls: active = growth percent below 10; inactive = the rest.

The molecules below were run on HL-60(TB) leukemia (assay: NCI-60 one-dose screen, 48 h (100 = growth as untreated, 0 = no growth, -100 = all killed)). Conditions: 10 µM unless noted.
With `O=C(NCC(c1ccsc1)N1CCCCCC1)c1ccc(C(F)(F)F)cc1` (stereo not drawn) the growth was 97.5% (inactive). With `CCC(c1ccccc1)c1noc(CCN(CC)CC)n1` (stereo not drawn) the growth was 77.3% (inactive). `CC[C@@H]1NC(=O)[C@H]([C@H](O)[C@H](C)C/C=C/c2ccc(CN3C(=O)CCCC3=O)cc2)N(C)C(=O)[C@H](C(C)C)N(C)C(=O)[C@H](CC(C)C)N(C)C(=O)[C@H](CC(C)C)N(C)C(=O)[C@@H](C)NC(=O)[C@H](C)NC(=O)[C@H](CC(C)C)N(C)C(=O)[C@H](C(C)C)NC(=O)[C@H](CC(C)C)N(C)C(=O)CN(C)C1=O` was tested, and the growth was 61.3% (inactive). In the case of `NCCCNc1nc2ccccc2c2c(=O)c3cc(OC(F)(F)F)ccc3sc12`, the growth is reported as -41.5% (active). With `CC[N+](CC)(CCCC(C)[N+]1(Cc2ccccc2)C(C)=CC=C1C)Cc1ccccc1` (stereo not drawn) the growth was 37.1% (inactive). With `COc1ccc(O)c(-c2cc(-c3ccc(Cl)cc3)c(C#N)c(=O)[nH]2)c1` the growth was 65.2% (inactive). For `C#CC(C)(O)[C@@H]1C[C@H](CC(=O)O)C1(C)C` (stereo partly drawn), the growth was 113% (inactive). `CSc1nc(N)c2c(n1)N(C)C=NS2(=O)=O` was tested, and the growth was 124% (inactive). In the case of `COC12C=C/C(=C(/C(=O)OCc3ccccn3)C(=O)CCCCCCCCC3(OC)C=C/C(=C(/C(=O)OCc4ccccn4)C(=O)CCCCCCCC1)O3)O2`, the growth is reported as -19% (active). For `Cc1ccc(Cn2c(O)c(N=NC(=O)c3ccc(S(N)(=O)=O)cc3)c3ccccc32)cc1`, the growth was 98.6% (inactive). `CCN(CC)c1ccc2cc(NC(=O)OCCNC(=O)CCNC(=O)[C@H](CC(C)C)NC(=O)C(C)(C)NC(=O)C(C)(C)NC(=O)[C@H](CC(C)C)NC(=O)CCNC(=O)C(C)(C)NC(=O)[C@H](CC(C)C)NC(=O)CCNC(=O)[C@@](C)(CC)NC(=O)[C@H](C)NC(=O)CCNC(=O)C(C)(C)NC(=O)[C@H](C)NC(=O)[C@@H]3CCCN3C(=O)[C@@](C)(CC)NC(=O)[C@H](Cc3ccccc3)NC(=O)C3CCCN3C(=O)C(C)(C)NC(=O)C3CCCN3C(=O)C(C)(C)NC(C)=O)c(=O)oc2c1` (stereo partly drawn) was tested, and the growth was -67.7% (active). For `CCN(CC)CCCC(C)Nc1ccc2ccc(Cl)cc2n1` (stereo not drawn), the growth was 101% (inactive). In the case of `CCSc1ncc(Br)c(Sc2nc(N)nc3nc[nH]c23)n1`, the growth is reported as 87.8% (inactive). `Cc1cc(Nc2c3ccccc3nc3ccccc23)ccc1NS(C)(=O)=O` was tested, and the growth was 32.2% (inactive). In the case of `CCOC(=O)CC(=O)OC`, the growth is reported as 97% (inactive). For `Fc1ccc2[nH]cc(-c3nc(-c4c[nH]c5ncccc45)cs3)c2c1`, the growth was 14% (inactive). `COc1cc2nc(N3CCC[C@H](NC4=CC(=O)c5ccccc5C4=O)C3)nc(N)c2cc1OC` was tested, and the growth was -64.6% (active). In the case of `CCc1nn2c(-c3ccccc3)c(-c3cc(OC)c(OC)c(OC)c3)nc2s1`, the growth is reported as 68% (inactive). For `N#CC1=C(N)Oc2c(ccc3ccccc23)C1c1cccs1` (stereo not drawn), the growth was -29.6% (active). With `C=CC(=O)OCCCCCCCC` the growth was 88.6% (inactive). `CC(=O)O[C@H]1CC[C@]2(C)[C@H]3CC=C4[C@@H]5[C@H](C)[C@@H](C)CC[C@]5(C(=O)NCCNCCNCCN)CC[C@@]4(C)[C@]3(C)CC[C@H]2C1(C)C` was tested, and the growth was 81.6% (inactive). With `CCc1cc(Cc2cc(CC)cc(C(C)(C)C)c2O)c(O)c(C(C)(C)C)c1` the growth was 58.1% (inactive). `CCc1ccc(C2=C/C(=C/c3ccc(Cl)cc3)C(=O)N2CCc2ccc(S(N)(=O)=O)cc2)cc1` was tested, and the growth was -18.9% (active).
